# The entries come from a sample that favours hits as a whole.
# MARV entry inh: qHTS for inhibitors of binding or entry into cells for Marburg Virus; Marburg virus pseudotyped entry inhibition, cell reporter; Potency, µM (highest dose often 37.8 µM), usual class: inhibitors; 1.8% of 300,000 active; calls by dose curve; tested in HEK293 cells
# Shiga toxin inh: A qHTS for Small Molecule Inhibitors of Shiga Toxin; Vero cells, Shiga toxin protein synthesis inhibition reporter; inhibition, % at 38.7 µM; 9.2% of 290,000 active; in the data active means inhibition mostly above about 28%, no sharp cut-off; inactive means mostly below about 43%
# Cycloheximide cs: Cycloheximide Counterscreen for Small Molecule Inhibitors of Shiga Toxin; 12% of 300,000 active; cell reporter, cycloheximide protein synthesis inhibition counterscreen; max response, %; AID 2314, 2010; in the data active means max response mostly above about 13%, no sharp cut-off; inactive means mostly below about 14%; further: read at 38.3 µM for the half of the compounds with a filed dose
# Lassa entry inh: qHTS for Inhibitors of binding or entry into cells for Lassa Virus | Lassa virus pseudotype entry inhibition, cell reporter | Potency, µM (titrated, usually from 37.9 µM), hits mostly inhibitors | 1.2% of 300,000 active | AID 540256, 2011; calls by dose curve; tested in HEK293 cells; further: nearly all actives have a fitted effect of over 50% in size
# AMA1-RON2 inh: qHTS for Inhibitors of AMA1-RON; Towards Development of Antimalarial Drug Lead: Primary Screen | Plasmodium falciparum AMA1 (3D7) - RON2 peptide interaction | AlphaScreen AMA1-biotinylated RON2 peptide binding | Potency, µM (top dose mostly 58.2 µM), usual class: inhibitors | 0.2% of 360,000 active; active means well fitted inhibition curve with a large enough effect; inconclusive means small, poorly fitted or top-dose-only effect; inactive means no such curve, though single readings can be large or run the other way; further: nearly all actives have a fitted effect of over 45% in size
#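 AMA1 (3D7) with his tag at 25 nM final met compounds first, then biotinylated RON2 peptide at 25 nM; detection used donor plus acceptor beads, 10 µg/mL apiece, read by AlphaScreen after 30 min at room temperature.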
# Numbers stand for hits; n = inactive; u = inconclusive; x = not tested or not shown; + = active, no number; [ ] = dose if it differs, or a comment.
SMILES,MARV entry inh,Shiga toxin inh,Cycloheximide cs,Lassa entry inh,AMA1-RON2 inh
Cc1ccc(C2=NNC(C(O)C(O)C(O)C(C)O)S2)cc1 (stereo not given),u,107,32,n,n
COC(=O)c1sccc1NC(=O)Nc1ccc(Cl)c(Cl)c1,u,n,27.3,n,n
CCN1c2ccccc2NC2N=C(OC)C(c3ccccc3)C21 (stereo not given),23µM,n,18,n,n
O=C(Nc1nnc(-c2ccc(F)cc2)o1)c1ccc(S(=O)(=O)N2CCOCC2)cc1,7.9µM,n,n,u,n
COc1ccc(/C=N/NC(=S)SC)cc1OC,x,n,18,x,n
CC(=O)OC[C@H]1O[C@H](c2ccc(C(C)=O)cc2)C=C[C@H]1OC(C)=O,n,x,x,x,x
Cc1cc(C(=O)N2CCc3ccccc3C2)on1,x,n,n,x,n
COC(=O)C1(NC(=O)NC2CCCCC2)CCCCC1,n,n,n,n,n
CCc1ccc(C(=O)NCc2ccc(Cl)cc2)cc1,u,n,15,n,n
COc1ccc(Nc2ncnc3c2oc2ccccc23)cc1,u,123.7,56.0,u,n
Cc1ccc(OCCCN2CCOCC2)cc1,n,19.5,20.1,n,u
O=C(CS(=O)(=O)c1ccc2ccccc2c1)N1CCCCCC1,n,51,44,n,n
Cc1ccccc1NC(=O)Cc1nnc(SCC(=O)NC2CCCCC2)n1C,n,n,n,n,n
CCN(C)C1CN(Cc2cn(Cc3ccc(F)cc3)nn2)S(=O)(=O)C1 (stereo not given),x,x,x,x,n
CCc1nc2ccccc2c(C(=O)OCc2nc3ccccc3c(=O)[nH]2)c1C,3.5µM,x,x,u,n
O=C(N/N=C/c1cccnc1)c1cc(Br)ccc1O,x,53,26,x,n
CCOc1ccccc1C(=O)Nc1ccc2nc(N3CCN(c4ncccn4)CC3)cc(C)c2c1,13µM,x,x,u,n
[O-][n+]1ccccc1SC/C=C/c1ccccc1,u,95.7,25.0,n,n
Cc1ccc(C(=O)Nc2ccc(N3CCOCC3)cc2)cc1,n,n,65,n,n
c1ccc(Oc2ccc3ccccc3n2)cc1,n,130,39,n,n
Cc1cc(C=C2C(=O)N(C)C(=S)N(C)C2=O)c(C)n1-c1ccncc1,x,n,n,x,n
COC(=O)N/N=C(\C)c1ccc(Br)cc1,u,n,n,n,n
O=C(Nc1ccc2c(c1)OCCO2)c1ccc(Cl)c([N+](=O)[O-])c1,u,+,56,n,n[2.32 µM]
c1ccc(N2CCN(c3nc4ccccc4n4nnnc34)CC2)cc1,n,28,38,n,n
O=C(OCCN1CCOCC1)c1ccccc1Cl,u,x,x,n,n
SMILES,MARV entry inh,Shiga toxin inh,Cycloheximide cs,Lassa entry inh,AMA1-RON2 inh
N#Cc1ccsc1NC(=O)C1CCN(S(=O)(=O)c2cccs2)CC1,n,x,x,n,n
CCCCCCN1C(=O)CC[C@@]23C1=NC(C(=O)OC)=C(C(=O)OC)[C@@H]2N(Cc1ccccc1)c1ccccc13,n,x,x,x,x
Cc1ccc(C(NC(=O)C2CCN(CCOc3ccccc3)CC2)c2ccccn2)cc1 (stereo not given),x,x,x,x,n
c1ccc2c(CCNc3ncnc4nc[nH]c34)c[nH]c2c1,n,n,n,u,n
COc1cccc(C2CC(c3cccs3)=NN2S(C)(=O)=O)c1 (stereo not given),n,n,n,n,n
COc1ccc(CNC(=O)C2CCN(S(=O)(=O)N3CCCCC3)CC2)c(OC)c1,x,n,n,x,n
CCCCn1cnc2cc(NCc3ccccc3Cl)ccc21,13µM,x,x,u,x
Cc1ccccc1OCCSc1nc2ccc(NC(=O)c3cccs3)cc2s1,n,x,x,n,x
Cc1ccc(C(=O)OCC(=O)N2CCc3ccccc32)cc1,n,152,34,u,n
CSc1ccc(/C=C(\C(=O)O)c2ccc(S(=O)(=O)N3CCCC3)s2)cc1,x,x,x,x,n
c1ccc(-c2nc3c4ccccc4ccn3c2CN2CCOCC2)cc1,x,64,49,x,n
Cc1cc(Nc2cccc(Cl)c2)nc2ccc(NC(=O)COc3ccc(Cl)cc3)cc12,x,x,x,n,x
Clc1ccc(CN2C3=NCCCN3c3ccccc32)c(Cl)c1,u,n,n,u,n
CCc1ccc(NC(=O)C(CC)n2c(=O)c(-c3ccccc3NC(C)=O)nc3ccccc32)cc1 (stereo not given),n,x,x,n,x
CC(C)(C)c1ccc(C(=O)NC(=S)NNC(=O)c2cccs2)cc1,u,n,n,u,n
O=C(N/N=C/c1ccc(OC(=O)c2cccc(F)c2)cc1)c1cccnc1,n,n,n,n,n
N#CCCN1CCN(C2=NC(=O)/C(=C\c3cccs3)S2)CC1,u,n,21,n,n
Cc1cccc2sc(NC(=O)C3CCN(S(=O)(=O)c4cc([N+](=O)[O-])ccc4Cl)CC3)nc12,6.3µM,n,n,u,u
